Measured values from PubChem BioAssay (NCATS).
Values joined by “and” are separate entries in the source; they are usually repeats but may differ in a detail not shown here. Equal entries are not always repeated. Results filed as inconclusive are left out. Active and inactive are the calls of the source. Calls come from the whole dose curve; as a rule, active = well fitted curve in the direction sought with a large enough effect; inconclusive = small, poorly fitted or top-dose-only effect, or another doubt; inactive = no such curve, though single readings can be large; an effect the other way counts as inactive or inconclusive.

Tests used:
[1] = Viability qHTS for spleen associated tyrosine kinase inhibitor (SYKi) naive MV4-11 cells (AID 1963823); note: nearly all actives have a fitted effect of over 40% in size
Summary of the method: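 SYKi-naive MV4-11 AML cells, 500 per well, were exposed to library compounds for 72 hr at 37 C, 5% CO2. Viability was then read by CellTiter-Glo luminescence after 10 min at room temperature.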

[2] = Viability qHTS for spleen associated tyrosine kinase inhibitor (SYKi) drug resistant MV4-11 cells (AID 1963824); note: nearly all actives have a fitted effect of over 35% in size
Summary of the method: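 SYK inhibitor-resistant MV4-11 AML cells, 500 per well, added to predispensed compounds and incubated 72 hr at 37 C, 5% CO2. Viability measured by CellTiter-Glo luminescence after 10 min at room temperature.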

[3] = Quantitative highthroughput screen to assess conditional lethalithy of NOMO1 cells grown in RPMI1640 with dialyzed fetal bovine serum (RPMI+ds) (AID 1963877); note: nearly all actives have a fitted effect of over 30% in size;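 for Viability: series mostly up to about 46 µM; 100% = DMSO control wells and 0% = empty wells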
Summary of the method: (§1)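 Each medium arm—HPLM with 10% dialyzed FBS, or RPMI1640 with 5 mM glucose and 10% untreated or dialyzed FBS—was screened against an 11-point, 3-fold compound titration for 48 h at 37 °C, with CellTiter-Glo luminescence as endpoint.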

[4] = Quantitative highthroughput screen to assess conditional lethalithy of NOMO1 cells grown in Human Plasma-Like Medium with dialyzed fetal bovine serum (HPLM+ds) (AID 1963878); note: nearly all actives have a fitted effect of over 35% in size;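 for Viability: 100% = DMSO wells and 0% = empty wells on each plate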
Summary of the method: as §1

[5] = Quantitative highthroughput screen to assess conditional lethalithy of SEM cells grown in Human Plasma-Like Medium with dialyzed fetal bovine serum (HPLM+ds) (AID 1963882); note: nearly all actives have a fitted effect of over 35% in size; for Viability: series mostly up to about 46 µM
Summary of the method: as §1

[6] = Quantitative highthroughput screen to assess conditional lethalithy of SEM cells grown in RPMI1640 with dialyzed fetal bovine serum (RPMI+ds) (AID 1963884); note: nearly all actives have a fitted effect of over 35% in size;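 for Viability: series mostly up to about 46 µM; 100% = DMSO control wells and 0% = empty wells without cells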
Summary of the method: as §1

[7] = Cellular viability qHTS for adrenocortical cancer (ACC) cell line NCI-H295R (AID 1963990); note: nearly all actives have a fitted effect of over 60% in size
Summary of the method: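 Viability of NCI-H295R after 48 h of treatment (final up to 46 uM) measured through cellular ATP luminescence.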

[8] = Quantitative highthroughput screen to assess conditional lethalithy of SEM cells grown in RPMI1640 with unreated serum (RPMI+s) (AID 1963883); note: nearly all actives have a fitted effect of over 35% in size;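 for Viability: 100% = DMSO wells and 0% = empty wells without cells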
Summary of the method: as §1

[9] = Cellular viability qHTS for adrenocortical cancer (ACC) cell line SW-13 (AID 1963989); conditions: SW-13 ACC cells viability, CellTiter-Glo, 48 h; activity (max response): stronger effect = lower value; note: nearly all actives have a fitted effect of over 65% in size;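 for activity (max response): cells grown in serum-free medium with ITS supplement; % is set by controls: 0 for no effect and ±100 for the full control effect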
Summary of the method: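 Here, serum-free SW-13 cultures were dosed up to 46 uM. Following 48 h, ATP-dependent luminescence (CellTiter-Glo) reported viable cells, and logistic modeling produced IC50 values.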

[10] = Quantitative highthroughput screen to assess conditional lethalithy of P12 Ichikawa cells grown in Human Plasma-Like Medium with dialyzed fetal bovine serum (HPLM+ds) (AID 1963879); conditions: Potency: viability; note: nearly all actives have a fitted effect of over 35% in size; for Viability: series mostly up to about 46 µM
Summary of the method: as §1

[11] = Quantitative highthroughput screen to assess conditional lethalithy of P12 Ichikawa cells grown in RPMI1640 with untreated serum (RPMI+s) (AID 1963881); conditions: Potency: viability; note: nearly all actives have a fitted effect of over 35% in size;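 for Viability: series mostly up to about 46 µM; 100% = DMSO wells and 0% = empty wells without cells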
Summary of the method: as §1

[12] = Quantitative highthroughput screen to assess conditional lethalithy of P12 Ichikawa cells grown in RPMI1640 with dialyzed fetal bovine serum (RPMI+ds) (AID 1963880); conditions: Potency: P12-Ichikawa viability; note: nearly all actives have a fitted effect of over 35% in size;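 for Viability: 100% = DMSO wells and 0% = empty wells on each plate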
Summary of the method: as §1
Potency is the fitted concentration of half-maximal effect.

O=C(Nc1ccccc1-c1cn2c(CN3CCNCC3)csc2n1)c1cnc2ccccc2n1
inactive: Potency [3] | Potency [4]
active: Potency [1] 9.2 µM | Potency [2] 13 µM | Potency [5] 18.7 µM | Potency [6] 13.2 µM | Potency [7] 7.08 µM

Nc1nc2c(ncn2COC(CO)CO)c(=O)[nH]1
inactive: Potency [1] | Potency [2] | activity (max response) [9] 8.16% and -8.2% | Potency [7]
active: Potency [3] 26.4 µM | Potency [4] 23.5 µM | Potency [5] 23.5 µM | Potency [8] 20.9 µM

COc1ccc([C@@H]2CNC(=O)C2)cc1OC1CCCC1
inactive: Potency [1] | Potency [2] | Potency [3] | Potency [4] | Potency [10] | Potency [11] | Potency [5] | Potency [8] | activity (max response) [9] -15.2% | Potency [7]

COc1ccc2cc([C@H](C)C(=O)O)ccc2c1
inactive: Potency [1] | Potency [2] | Potency [3] | Potency [10] | Potency [11] | activity (max response) [9] 13.9% and -10.9% | Potency [7]
active: Potency [8] 9.35 µM | Potency [6] 10.5 µM

O=C(N[C@@H](c1ccccc1)[C@@H]1CCCCN1)c1cccc(C(F)(F)F)c1Cl
active: Potency [1] 16.6 µM | Potency [2] 16.6 µM | Potency [9] 28.2 µM | Potency [7] 8.91 µM
inactive: Potency [3] | Potency [10]

CC[C@]1(O)C[C@H]2CN(CCc3c([nH]c4ccccc34)[C@@](C(=O)OC)(c3cc4c(cc3OC)N(C=O)[C@H]3[C@@](O)(C(=O)OC)[C@H](OC(C)=O)[C@]5(CC)C=CCN6CC[C@]43[C@@H]65)C2)C1
active: Potency [1] 0.0118 µM | Potency [2] 119 nM and 10.5 nM | Potency [3] 0.0662 µM | Potency [10] 0.0264 µM | Potency [12] 0.0418 µM | Potency [11] 0.0264 µM | Potency [5] 0.0332 µM | Potency [6] 0.0469 µM | Potency [9] 8.2 nM and 28.2 nM | Potency [7] 146 nM and 1.78 µM

O=C1CCc2ccc(OCCCCN3CCN(c4cccc(Cl)c4Cl)CC3)cc2N1
active: Potency [1] 10.5 µM | Potency [2] 9.34 µM
inactive: Potency [3] | Potency [10] | Potency [11] | Potency [5] | Potency [8] | Potency [7]

CCCCCCCCCCCCc1ccc(S(=O)(=O)Nc2nncs2)cc1
active: Potency [1] 16.4 µM | Potency [4] 7.43 µM | Potency [8] 3.32 µM | Potency [6] 6.62 µM
inactive: Potency [2] | Potency [3] | Potency [11] | Potency [5]

CC(C)C[C@H](NC(=O)CNC(=O)c1cc(Cl)ccc1Cl)B(O)O
active: Potency [1] 0.0934 µM | Potency [2] 0.0934 µM | Potency [3] 0.418 µM | Potency [9] 2 µM | Potency [7] 0.398 µM

CCN1CCCC1CNC(=O)c1cc(S(=O)(=O)CC)c(N)cc1OC (stereo unspecified)
inactive: Potency [1] | Potency [2] | Potency [3] | Potency [10] | Potency [11] | Potency [8] | Potency [6] | activity (max response) [9] 7.57% and -4.85% | Potency [7]

Cc1cn(CCN2CCN(c3ccccc3-c3cc(C#N)cc(C(=O)NCCCN4CCCC4)c3)CC2)c2ccccc12
active: Potency [1] 3.72 µM | Potency [2] 3.66 µM and 3.32 µM | Potency [3] 10.5 µM | Potency [4] 8.31 µM | Potency [12] 7.41 µM | Potency [11] 8.31 µM | Potency [5] 6.6 µM | Potency [8] 13.2 µM | Potency [9] 22.4 µM | Potency [7] 5.62 µM

O=C(Nc1cn[nH]c1-c1nc2ccc(CN3CCOCC3)cc2[nH]1)NC1CC1
active: Potency [1] 0.0259 µM | Potency [2] 73.1 nM and 51.7 nM and 132 nM | Potency [3] 18.7 µM | Potency [4] 14.8 µM | Potency [5] 0.0833 µM | Potency [8] 0.0418 µM | Potency [6] 0.0332 µM | Potency [9] 3.16 µM | Potency [7] 20 µM

Cc1cc(Nc2nc(N[C@@H](C)c3ccc(F)cc3)c(C#N)cc2F)n[nH]1
active: Potency [1] 0.651 µM | Potency [2] 580 nM and 590 nM | Potency [3] 2.64 µM | Potency [12] 2.09 µM | Potency [11] 2.35 µM | Potency [5] 3.32 µM | Potency [6] 2.64 µM | Potency [9] 3.16 µM

OCCC#Cc1nc(-c2ccc(F)cc2)c(-c2ccncc2)n1CCCc1ccccc1
active: Potency [1] 20.6 µM | Potency [2] 10.3 µM and 11.8 µM | Potency [6] 18.7 µM
inactive: Potency [3] | Potency [4] | Potency [12] | Potency [5] | Potency [8]

Cc1ccn(-c2ccc(-c3ncco3)cc2)c(=O)c1-c1ccc2nc(N)ncc2c1
inactive: Potency [3] | Potency [4] | Potency [10]
active: Potency [1] 1.64 µM | Potency [2] 2.31 µM | Potency [6] 1.87 µM
